Screens deposited in PubChem by National Center for Advancing Translational Sciences (NCATS).
Most compounds without a hit are left out; they make up all but 10% or so of the library.
ALDH1A1 block: qHTS Assay for Inhibitors of Aldehyde Dehydrogenase 1 (ALDH1A1) | 220,000 tested, 7.3% active | Purified ALDH1A1, NADH fluorescence, propionaldehyde substrate | AID 1030, 2008 | Potency, µM (series often up to 75.3 µM), actives largely listed as inhibitors | Aldehyde dehydrogenase 1A1 (Homo sapiens), P00352
HPGD inh: qHTS Assay for Inhibitors of HPGD (15-Hydroxyprostaglandin Dehydrogenase). 15-hydroxyprostaglandin dehydrogenase [NAD(+)] (Homo sapiens), P15428. purified HPGD, NADH fluorescence kinetic, PGE2 substrate. Potency, µM, most hits filed as inhibitors. 150,000 tested, 4.3% active. AID 894, 2007
Target sequence (P15428 whole entry, looked up): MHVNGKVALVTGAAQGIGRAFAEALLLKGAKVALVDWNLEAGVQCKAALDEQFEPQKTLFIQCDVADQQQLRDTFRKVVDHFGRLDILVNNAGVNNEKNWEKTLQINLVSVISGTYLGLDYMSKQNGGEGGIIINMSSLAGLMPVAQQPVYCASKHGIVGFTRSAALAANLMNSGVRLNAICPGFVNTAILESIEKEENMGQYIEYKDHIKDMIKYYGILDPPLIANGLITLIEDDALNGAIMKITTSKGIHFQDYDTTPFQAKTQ
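NADH formation kinetics: reaction with 30 uM PGE2 and 1 mM NAD+ (final), 20 nM enzyme, Tris-HCl pH 8 with Tween 20, after 15 min compound preincubation at room temperature. Fluorescence change, last versus first of five reads.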
LMNA splice mod: qHTS Assay for Modulators of Lamin A Splicing | HeLa LMNA splicing GFP/RFP minigene ratio, 48 h | Potency, µM (titrated, usually from 46.1 µM), usual class: inhibitors | 200,000 tested, 0.01% active; active means well fitted inhibition curve with a large enough effect in the signal ratio, with a control signal flat, not every such curve was filed as active; inconclusive means small, poorly fitted or top-dose-only effect, or effect the other way, or a change in a side signal; the % refers to the signal ratio
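S3 HeLa cells stably expressing lamin A-EGFP splicing minigene plus DsRed2, 600 cells/well, 48 h compound exposure at 37C. Laser-scanning cytometry; analysed as GFP (500-530 nm)/RFP (575-640 nm) total intensity ratio; 0.5% DMSO vehicle.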
12-hLO inh: qHTS Assay for Inhibitors of 12-hLO (12-human lipoxygenase). purified 12-hLO, xylenol orange hydroperoxide absorbance. Potency, µM (top dose mostly 57.1 µM), usual class: inhibitors. 150,000 tested, 0.12% active; active means well fitted inhibition curve with a large enough effect; inconclusive means small, poorly fitted or top-dose-only effect; further: nearly all actives have a fitted effect of over 55% in size
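Purified human 12hLO (150 nM), preincubated 15 min with compound, then 40 uM arachidonic acid for 30 min, room temperature, Hepes pH 7.0 with 0.01% Triton X-100. Hydroperoxide detected by ferrous iron/xylenol orange; 573/405 nm absorbance ratio gives reaction progress.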
PNC inhibitor: High Content Assay for Compounds that inhibit the Assembly of the Perinucleolar Compartment | PC3M PTB-GFP, PNC prevalence imaging, 16 h; hits give low values | activity change (PNC), negative = inhibition, % at 10 µM | 140,000 tested, 3.1% active;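 active means readout at or below -70, meaning at least 70% loss of cells showing the perinucleolar compartment, a nuclear body marking cancer cells; inconclusive means readout between -30 and a set limit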
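PC3M cells stably expressing PTB-GFP, 750–1000 cells/well, treated 16 h at 37 °C with compound (23 nl of library stock), in duplicate. After paraformaldehyde fixation and Hoechst stain, imaged at 20x; PNC prevalence scored by image analysis.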
Large screens that a line does not name were inactive. Unless noted, the call rests on the fitted dose curve; in most records, active means well fitted inhibition curve with a large enough effect (not every such curve was filed as active); inconclusive means small, poorly fitted or top-dose-only effect, or another doubt; inactive means no such curve, though single readings can be large or run the other way.

COc1cc(C(=S)N2CCCC2)cc(OC)c1OS(=O)(=O)c1ccc(NC(C)=O)cc1	ALDH1A1 block inconclusive, HPGD inh 22µM
CCc1cccc(C)c1NC(=O)Cn1c(=O)cc(C(F)(F)F)c2c(C)nn(C)c21	none (no result: ALDH1A1 block, HPGD inh, 12-hLO inh, PNC inhibitor)
Cc1ccc(N(CC(=O)N=Nc2c(O)[nH]c3ccccc23)S(C)(=O)=O)c(C)c1	none (no result: HPGD inh, 12-hLO inh, PNC inhibitor)
COc1ccc(Br)cc1C1CC(=O)N2CN(C)CSC2=C1C#N (stereo unspecified)	ALDH1A1 block 7.1µM, HPGD inh 13µM
CCOC(=O)c1c(N2C(=O)C=CC2=O)sc(C)c1C	ALDH1A1 block 0.501µM, HPGD inh 2µM, LMNA splice mod inconclusive, PNC inhibitor inconclusive
O=C(NCc1ccccc1)C(=O)NCC1COc2ccccc2O1 (stereo unspecified)	ALDH1A1 block inconclusive, LMNA splice mod inconclusive
N#CCSc1nc2cc(C(=O)N3CCCC3)ccc2c(=O)n1Cc1ccccc1	ALDH1A1 block 2.8µM
CCn1c(CNc2ccc(F)cc2)nnc1SCC(=O)N1CCCc2ccccc21	ALDH1A1 block inconclusive, LMNA splice mod inconclusive
Cc1nn(C)cc1C(C)NCc1c(C(=O)N2CCCCCCC2)nc2ccc(Cl)cn12 (stereo unspecified)	ALDH1A1 block 3.16µM (no result: HPGD inh, LMNA splice mod, 12-hLO inh, PNC inhibitor)
COCCNC(=S)NN(c1ccccc1)c1ccccc1	ALDH1A1 block 32µM (no result: HPGD inh, LMNA splice mod, 12-hLO inh, PNC inhibitor)
COc1ccc(/C=N/NS(=O)(=O)c2ccc(F)cc2)cc1COc1cc(F)ccc1[N+](=O)[O-]	ALDH1A1 block 35µM (no result: HPGD inh, LMNA splice mod, 12-hLO inh, PNC inhibitor)
Cc1cccc(C)c1Nc1oc(-c2ccccc2)nc1-c1cccc2ccccc12	none (no result: LMNA splice mod, PNC inhibitor)
O=C1[C@@H]2[C@H]3[C@H](O)[C@H](O)C/C(=N/OCc4ccccc4)[C@H]3CC[C@H]2C(=O)N1c1ccc(F)cc1F	none (no result: HPGD inh, LMNA splice mod, 12-hLO inh, PNC inhibitor)
Cc1cccc(-c2nn3c(=O)cc(CN4CCN(C(=O)c5ccccc5Br)CC4)nc3s2)c1	none (no result: ALDH1A1 block, HPGD inh, 12-hLO inh, PNC inhibitor)
COc1ccc(NC(=S)NC(NC(=O)c2cccc(Cl)c2)C(Cl)(Cl)Cl)c([N+](=O)[O-])c1 (stereo unspecified)	ALDH1A1 block 18µM, LMNA splice mod inconclusive
CC(C)n1c(-c2cccnc2)nc2cnccc21	PNC inhibitor -100
O=C1CCCC(C(C(=O)OCc2ccccc2)C(=O)OCc2ccccc2)C1 (stereo unspecified)	none (no result: LMNA splice mod, 12-hLO inh, PNC inhibitor)
Cc1c(-n2c(SCC(=O)O)nnc2-c2ccccc2Cl)c(=O)n(-c2ccccc2)n1C	PNC inhibitor -97
CCOC(=O)c1c(NC(=O)CSc2nnc(C)c(=O)[nH]2)sc(C)c1C	none (no result: HPGD inh, LMNA splice mod, 12-hLO inh, PNC inhibitor)
CCC(=O)c1ccc(OCCSc2ncccn2)cc1	HPGD inh 32µM
S=c1[nH]nc(-c2ccccc2Cl)n1CC1CCCO1 (stereo unspecified)	ALDH1A1 block 14µM, PNC inhibitor inconclusive
Cc1ccc2cc(CN(Cc3nnnn3C3CCCC3)C3CCCCC3)c(=O)[nH]c2c1C	ALDH1A1 block 7.94µM, LMNA splice mod inconclusive
COc1ccc(Nc2nc(CN3CCOCC3)nc3sc4c(c23)CCC(C)C4)cc1OC (stereo unspecified)	none
O=C(NN1C(=O)C2C3C=CC(O3)C2C1=O)c1cccc(O)c1 (stereo unspecified)	ALDH1A1 block 20µM
COc1cc(CNc2ccc3[nH]c(=O)[nH]c3c2)cc(Br)c1OCC(=O)NC(C)(C)C	ALDH1A1 block 0.32µM, HPGD inh inconclusive, LMNA splice mod inconclusive
CC1=C(C(=O)Nc2ccc([N+](=O)[O-])cc2)C(c2cccc(C(F)(F)F)c2)NC(=S)N1c1ccccc1 (stereo unspecified)	ALDH1A1 block 14.1µM, LMNA splice mod inconclusive, 12-hLO inh 22.4µM
CC(=O)N(C1=C(O)c2ccccc2C(=O)C1=O)C1CCCCC1	ALDH1A1 block 10µM
C=C(C(C)=O)C(O)c1ccc2ccccc2c1 (stereo unspecified)	none (no result: LMNA splice mod, PNC inhibitor)
N[C@H](C(=O)O)[C@H]1C[C@H]1C(=O)O	none (no result: HPGD inh, LMNA splice mod, 12-hLO inh, PNC inhibitor)
COCCNCCOc1ccc(C)cc1[N+](=O)[O-]	none (no result: HPGD inh, LMNA splice mod, 12-hLO inh, PNC inhibitor)
CCN(Cc1ccccc1)C(c1ccccn1)c1nnnn1C1CCCCC1 (stereo unspecified)	none
